Bioassay records: PubChem BioAssay, several laboratories
14-3-3 Bad inh: disrupts binding of bovine 14-3-3 zeta to phospho-Bad peptide; inhibition, % at 21.7 µM; TR-FRET 14-3-3zeta/Dy647-pBad peptide displacement, 1 h; 0.71% of 220,000 active; AID 781; P63103;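 active means inhibition above about 70%, limit read from the data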;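 further: 0% = full 14-3-3 plus peptide FRET controls and 100% = background without 14-3-3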
Target sequence (P63103 whole entry, looked up): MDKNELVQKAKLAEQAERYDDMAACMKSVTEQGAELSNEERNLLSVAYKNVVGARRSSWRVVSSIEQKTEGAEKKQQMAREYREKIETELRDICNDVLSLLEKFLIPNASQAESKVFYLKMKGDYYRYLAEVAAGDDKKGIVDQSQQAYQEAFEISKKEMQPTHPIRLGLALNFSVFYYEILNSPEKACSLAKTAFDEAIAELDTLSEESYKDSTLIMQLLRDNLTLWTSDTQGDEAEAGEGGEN
Mcl-1 Bim block: inhibitors of Bim-Mcl-1 interaction, human | 0.1% of 190,000 active | Bead-based flow cytometry, Bim peptide-Mcl-1 binding | inhibition, % at 10 µM | Q07820; in the data active means inhibition above about 40%;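 further: 0% = no compound tracer wells and 100% = peptide blocker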
Target sequence (Q07820 whole entry, looked up): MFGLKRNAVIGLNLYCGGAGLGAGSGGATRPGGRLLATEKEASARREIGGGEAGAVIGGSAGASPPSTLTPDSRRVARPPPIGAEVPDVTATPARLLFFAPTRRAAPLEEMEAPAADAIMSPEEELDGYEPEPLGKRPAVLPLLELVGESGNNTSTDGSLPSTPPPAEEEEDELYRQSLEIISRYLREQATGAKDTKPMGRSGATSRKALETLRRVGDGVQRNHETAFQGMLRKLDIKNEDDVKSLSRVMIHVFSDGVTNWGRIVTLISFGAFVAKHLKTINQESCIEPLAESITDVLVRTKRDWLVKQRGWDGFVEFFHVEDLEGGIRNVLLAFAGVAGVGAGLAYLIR
NCF1 inh: blocks human p47phox regulatory protein of NADPH oxidases | p47phox/p22phox peptide binding, fluorescence polarization, 2 h | inhibition, % at 24.7 µM | 0.53% of 220,000 active | AID 1274;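 further: 0% = p47phox with labelled peptide and 100% = labelled peptide alone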
Mcl1 Noxa PPI: disrupts binding of human Mcl-1 to Noxa peptide. TR-FRET Mcl-1/Noxa peptide binding, 2 h. 1.5% of 220,000 active. Q07820. inhibition, % at 21.7 µM;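 active means compounds that cut the protein-peptide binding signal by more than 50% relative to plate controls in a single-dose test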;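 further: His-tagged Mcl-1 with rhodamine Noxa BH3 peptide and terbium anti-His antibody; 0% = Mcl-1 plus Noxa peptide wells and 100% = peptide-only wells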
eIF4E 4G PPI: eIF4E/eIF4G interaction inhibition in translation initiation; P63073+Q04637; TR-FRET eIF4E-eIF4GI(517-606) binding, 2 h; inhibition, % at 21.7 µM; 0.37% of 220,000 active;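 further: 0% = full FRET control wells and 100% = background wells lacking eIF4GI fragment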
Mcl1 Bid PPI: disrupts binding of human Mcl-1 to Bid peptide | inhibition, % at 21.7 µM | 0.97% of 220,000 active | Q07820 | TR-FRET Mcl-1/Bid-Dy647 peptide binding, 1536-well;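 active means compounds that cut the binding signal by more than half at the single screening dose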;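 further: His-tagged Mcl-1 with europium anti-His antibody binding Bid BH3 peptide; 0% = Mcl-1 plus peptide wells and 100% = peptide-only wells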
The depositor's hits bear a star; [ ] = another dose, or the depositor's remark. The list is not random: actives were taken first. Their share in the collection is about 3.4%.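 How the source made its calls, unless noted: active means inhibition above about 30% (limit read from the data); inactive means the rest.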

What do the screens show for `CC(C)CN(C)Cc1c(C(=O)N2CCc3ccccc3C2)nc2ccc(Cl)cn12`?
14-3-3 Bad inh: 6; Mcl-1 Bim block: -3; NCF1 inh: 1; Mcl1 Noxa PPI: -22; eIF4E 4G PPI: 7; Mcl1 Bid PPI: -13

How did O=C(CSc1nc(-c2ccc(F)cc2)nc2c1Cc1ccccc1O2)Nc1ccc(C(=O)O)cc1 do in these assays?
14-3-3 Bad inh: 97*; Mcl-1 Bim block: 0; NCF1 inh: -125; Mcl1 Noxa PPI: -76; eIF4E 4G PPI: 62*; Mcl1 Bid PPI: 49

What do the screens show for `Oc1cccc(Nc2nc(O)c(/C=C3\C=Nc4ccccc43)s2)c1`?
14-3-3 Bad inh: 73*; NCF1 inh: -132; Mcl1 Noxa PPI: 62*; eIF4E 4G PPI: 1; Mcl1 Bid PPI: -55

What do the screens show for `Cc1ccccc1/C=N/Nc1ccnc2cc(Cl)ccc12`?
14-3-3 Bad inh: 38; Mcl-1 Bim block: 4; NCF1 inh: -1; Mcl1 Noxa PPI: 98*; eIF4E 4G PPI: 3; Mcl1 Bid PPI: 52*

What do the screens show for `COc1ccccc1Oc1ccc2c(c1)C(=O)N(c1cccc(O)c1)C2=O`?
14-3-3 Bad inh: -8; Mcl-1 Bim block: -2; NCF1 inh: -13; Mcl1 Noxa PPI: 13; eIF4E 4G PPI: 9; Mcl1 Bid PPI: -27

How did C/C(=N\NC(=O)c1ccc(N/N=C(\C)c2ccc(O)cc2)cc1)c1ccc(O)cc1 do in these assays?
14-3-3 Bad inh: 1; NCF1 inh: -40; Mcl1 Noxa PPI: 46; eIF4E 4G PPI: -3; Mcl1 Bid PPI: -76

Results for O=C(NNC(=O)c1ccc(F)cc1F)c1ccc2c(c1)OCO2 ?
14-3-3 Bad inh: -11; Mcl-1 Bim block: 2; NCF1 inh: 0; Mcl1 Noxa PPI: -5; eIF4E 4G PPI: -1; Mcl1 Bid PPI: -29

How did O=c1cc(N2CCCC2)c2ccccc2o1 do in these assays?
14-3-3 Bad inh: -7; Mcl-1 Bim block: 0; NCF1 inh: -4; Mcl1 Noxa PPI: 7; eIF4E 4G PPI: -2; Mcl1 Bid PPI: -28

What do the screens show for `CC(=O)c1cccc(NC(=O)Nc2cccs2)c1`?
14-3-3 Bad inh: -11; Mcl-1 Bim block: -5; NCF1 inh: -8; Mcl1 Noxa PPI: 3; eIF4E 4G PPI: -2; Mcl1 Bid PPI: -21

What do the screens show for `O=C(O)[C@H](Cc1ccccc1)NC(=O)C(c1ccccc1)(c1ccccc1)c1ccccc1`?
14-3-3 Bad inh: 88*; Mcl-1 Bim block: -1; NCF1 inh: -2; Mcl1 Noxa PPI: -5; eIF4E 4G PPI: -1; Mcl1 Bid PPI: -16

How did O=C(N/N=C/c1cccnc1)c1cccc(S(=O)(=O)Nc2cccc(Cl)c2)c1 do in these assays?
14-3-3 Bad inh: -3; Mcl-1 Bim block: 0; NCF1 inh: -3; Mcl1 Noxa PPI: -6; eIF4E 4G PPI: 1; Mcl1 Bid PPI: -4

How did CCCCc1nc2ccccc2c(NC(=O)CN(CC)CC)c1CCC do in these assays?
14-3-3 Bad inh: 74*; Mcl-1 Bim block: -45; NCF1 inh: -2; Mcl1 Noxa PPI: 20; eIF4E 4G PPI: 6; Mcl1 Bid PPI: 51*

How did CC1CCCCN1C(=O)C12CCC(C)(/C(=N/O)C1)C2(C)C (stereo not given) do in these assays?
14-3-3 Bad inh: 9; Mcl-1 Bim block: 5; NCF1 inh: 37*; Mcl1 Noxa PPI: 9; eIF4E 4G PPI: 1; Mcl1 Bid PPI: -12

Results for O=C(Oc1ccccc1)c1cccc2cccc(C(=O)Oc3ccccc3)c12 ?
14-3-3 Bad inh: -1; NCF1 inh: -8; Mcl1 Noxa PPI: 26; eIF4E 4G PPI: 6; Mcl1 Bid PPI: -6

Results for CC1CCCC(NC(=O)C2CCC(CNc3c(N4CCCCC4)c(=O)c3=O)CC2)C1C (stereo not given) ?
14-3-3 Bad inh: 90*; NCF1 inh: -2; Mcl1 Noxa PPI: -2; eIF4E 4G PPI: 1; Mcl1 Bid PPI: -29

What do the screens show for `O=[N+]([O-])c1cc(Br)cc(C=Nc2ccc3c(c2)OCO3)c1O`?
14-3-3 Bad inh: 16; NCF1 inh: 3; Mcl1 Noxa PPI: 55*; eIF4E 4G PPI: 9; Mcl1 Bid PPI: 0

How did Nc1n[nH]c(=S)n1/N=C1/C(=O)Nc2ccccc21 do in these assays?
14-3-3 Bad inh: 38; Mcl-1 Bim block: 0; NCF1 inh: 23; Mcl1 Noxa PPI: 71*; eIF4E 4G PPI: 1; Mcl1 Bid PPI: 22

What do the screens show for `Cc1ccc(NC(=O)CCC(=O)NNC(=O)CCc2ccccc2)c(C)c1`?
14-3-3 Bad inh: -14; Mcl-1 Bim block: -1; NCF1 inh: -3; Mcl1 Noxa PPI: 4; eIF4E 4G PPI: -3; Mcl1 Bid PPI: -5

Results for CCOC(=O)c1c(C)nc2sc3c(=O)n(-c4ccc(C(C)=O)cc4)cnc3c2c1-c1ccc(Cl)cc1 ?
14-3-3 Bad inh: 11; Mcl-1 Bim block: 1; NCF1 inh: -13; Mcl1 Noxa PPI: 21; eIF4E 4G PPI: -3; Mcl1 Bid PPI: -1

What do the screens show for `Oc1ccc(-c2csc(Nc3ncccn3)n2)c(O)c1`?
14-3-3 Bad inh: 8; Mcl-1 Bim block: -2; NCF1 inh: 5; Mcl1 Noxa PPI: 72*; eIF4E 4G PPI: -5; Mcl1 Bid PPI: 41

Results for Cc1nn(C)c(C)c1NC(=O)c1ccccc1NC(=O)Nc1ccccc1 ?
14-3-3 Bad inh: 0; NCF1 inh: 6; Mcl1 Noxa PPI: 4; eIF4E 4G PPI: -12; Mcl1 Bid PPI: -4

How did O=C(Nc1cccc(C(=O)O)c1)/C(=C\c1ccccc1)NC(=O)c1cccc2ccccc12 do in these assays?
14-3-3 Bad inh: -10; Mcl-1 Bim block: 1; NCF1 inh: 122*; Mcl1 Noxa PPI: -3; eIF4E 4G PPI: -3; Mcl1 Bid PPI: -39

Results for Cc1cccc(C)c1NC(=O)C1c2ccccc2Oc2ccccc21 ?
14-3-3 Bad inh: 10; Mcl-1 Bim block: -4; NCF1 inh: 10; Mcl1 Noxa PPI: 17; eIF4E 4G PPI: -6; Mcl1 Bid PPI: 81*

What do the screens show for `CN(C)c1ccc(S(=O)(=O)c2ccc(Cl)cc2)cc1`?
14-3-3 Bad inh: 5; Mcl-1 Bim block: 0; NCF1 inh: -9; Mcl1 Noxa PPI: 4; eIF4E 4G PPI: -9; Mcl1 Bid PPI: -21

How did O=[N+]([O-])c1cc(Cl)c(O)c2ncccc12 do in these assays?
14-3-3 Bad inh: 1; Mcl-1 Bim block: 0; NCF1 inh: 16; Mcl1 Noxa PPI: 70*; eIF4E 4G PPI: 3; Mcl1 Bid PPI: -33

Results for COC(=O)c1ccc(C(=O)OC)c(=O)[nH]1 ?
14-3-3 Bad inh: 8; NCF1 inh: -3; Mcl1 Noxa PPI: -2; eIF4E 4G PPI: 0; Mcl1 Bid PPI: -19

How did O=C(CCCN1C(=O)c2ccccc2C1=O)Nc1cccc(S(=O)(=O)NC2=NCCC2)c1 do in these assays?
14-3-3 Bad inh: -11; Mcl-1 Bim block: 0; NCF1 inh: 6; Mcl1 Noxa PPI: 16; eIF4E 4G PPI: 1; Mcl1 Bid PPI: -31

What do the screens show for `NS(=O)(=O)c1ccc(-c2ccc(/C=C3\SC(=S)N(C4CCS(=O)(=O)C4)C3=O)o2)cc1` (stereo not given)?
14-3-3 Bad inh: 2; NCF1 inh: 36*; Mcl1 Noxa PPI: 79*; eIF4E 4G PPI: -7; Mcl1 Bid PPI: 51*
